Records with an inconclusive call do not appear. Calls of active or inactive are those of the source. The calls were made as follows, unless noted: active = hit-call score of the fitted dose curve at least 0.9, where 1 is the maximum; inactive = score below 0.9.
Key:
[1] = ATG_PBREM_CIS: Attagene CIS-FACTORIAL HepG2 Assay for human Phenobarbital-responsive Enhancer Module (PBREM) (AID 2282955); settings: HepG2 PBREM cis-reporter, Attagene multiplexed transcription; actives raise or lower the signal
Procedure, shortened: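 HepG2 cells transiently transfected with multiple cis-regulated reporter transcription units; endogenous factor activity at the PBREM element measured as reporter mRNA 24 h after dosing, via RT-PCR and capillary electrophoresis of fluorescent fragments; bidirectional fitting versus DMSO.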

[2] = molecular target: Paired box protein Pax-6 (Homo sapiens) (UniProt P26367); experiment: ATG_Pax6_CIS: Attagene CIS-FACTORIAL HepG2 Assay for human Paired Box 6 (PAX6) (AID 2282956); settings: HepG2 CIS-FACTORIAL PAX6 reporter transcription, RNA readout; actives raise or lower the signal
Procedure, shortened: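 Transient MRTU transfection of HepG2 → compound exposure 24 h → TriZol RNA, oligo(dT) RT → PCR, 6-FAM primer extension, HpaI cut → capillary electrophoresis; activity fitted both directions against DMSO.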

[3] = ATG_PXRE_CIS: Attagene CIS-FACTORIAL HepG2 Assay for human Pregnane X Receptor Element (PXRE) (AID 2282957); settings: HepG2 Attagene CIS-FACTORIAL PXRE reporter, mRNA; actives raise or lower the signal
Procedure, shortened: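 Transfect HepG2 with MRTUs (cis promoter elements); dose chemical, incubate 24 h; isolate RNA, RT with oligo(dT), PCR, 6-FAM label, HpaI cut, CE. Gain/loss fit vs DMSO.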

[4] = ATG_PPRE_CIS: Attagene CIS-FACTORIAL HepG2 Assay for human Peroxisome Proliferator-activated Response Element (PPRE) (AID 2282958); settings: HepG2 PPRE cis-element reporter, Attagene transcription factor profiling; actives raise or lower the signal
Procedure, shortened: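 HepG2 cells transiently transfected with multiplexed cis-element reporter units measure endogenous transcription factor activity. After 24 h compound exposure, reporter mRNA is quantified by RT-PCR, 6-FAM labeling, HpaI digestion and capillary electrophoresis; bidirectional fits are made against DMSO baseline.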

[5] = ATG_RORE_CIS: Attagene CIS-FACTORIAL HepG2 Assay for human RAR-related Orphan Receptor Element (RORE) (AID 2282959); settings: HepG2 Attagene cis-factorial RORE reporter, mRNA; actives raise or lower the signal
Procedure, shortened: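 HepG2 cells transiently transfected with multiple cis-element reporter transcription units, exposed to chemical for 24 h. Reporter mRNA quantified by RT-PCR, 6-FAM primer-extension labeling, HpaI digestion and capillary electrophoresis; bidirectional fit versus DMSO baseline.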

[6] = ATG_Sox_CIS: Attagene CIS-FACTORIAL HepG2 Assay for human SRY-box transcription factor (SOX) (AID 2282960); settings: HepG2 Attagene cis-factorial SOX reporter, mRNA; actives raise or lower the signal
Procedure, shortened: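 HepG2 cells transiently transfected with cis-element-driven multiple reporter transcription units, dosed 24 h; reporter mRNA measured by RT-PCR, FAM labelling, HpaI digestion and capillary electrophoresis. Bidirectional fit versus DMSO baseline.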

[7] = molecular target: Transcription factor Sp1 (Homo sapiens) (UniProt P08047); experiment: ATG_Sp1_CIS: Attagene CIS-FACTORIAL HepG2 Assay for human Specificity Protein 1 (Sp1) (AID 2282961); settings: HepG2 Sp1 cis-reporter transcription, actives raise or lower the signal
Procedure, shortened: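 HepG2 cells transiently transfected with multiple reporter transcription units driven by cis-regulatory elements; Sp1-responsive reporter mRNA measured 24 h after dosing by RT-PCR and capillary electrophoresis fluorescence, fitted bidirectionally against DMSO baseline.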

[8] = ATG_SREBP_CIS: Attagene CIS-FACTORIAL HepG2 Assay for human Sterol Regulatory Element Binding (SREBP) (AID 2282962); settings: HepG2 Attagene cis-factorial SREBP reporter, mRNA; actives raise or lower the signal
Procedure, shortened: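 Transfected HepG2 (cis-regulated reporter library, endogenous TFs) → compound 24 h → total RNA → oligo(dT) RT → reporter-specific PCR → FAM primer extension, HpaI cut → CE fluorescence. Fit bidirectional vs DMSO.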

[9] = molecular target: Signal transducer and activator of transcription 3 (Homo sapiens) (UniProt P40763); experiment: ATG_STAT3_CIS: Attagene CIS-FACTORIAL HepG2 Assay for human Signal Transducer and Activator of Transcription 3 (STAT3) (AID 2282963); settings: HepG2, Attagene cis-factorial STAT3 reporter transcription; actives raise or lower the signal
Procedure, shortened: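 HepG2 cells transiently transfected with cis-element-driven multiple reporter transcription units; after 24 h chemical exposure, reporter mRNA measured by RT-PCR, 6-FAM primer-extension labelling, HpaI digestion and capillary electrophoresis. Bidirectional fitting versus DMSO baseline.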

[10] = ATG_TA_CIS: Attagene CIS-FACTORIAL HepG2 Assay for human TA Basal Promoter (AID 2282964); settings: HepG2 Attagene CIS-factorial TA basal promoter reporter; actives raise or lower the signal
Procedure, shortened: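 Read-out: fluorescent reporter-transcript fragments resolved by capillary electrophoresis after RT-PCR and HpaI digestion. Source: HepG2 cells carrying transiently transfected multi-reporter cis constructs, treated 24 h. Endpoint fitted bidirectionally relative to DMSO.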

[11] = ATG_TCF_b_cat_CIS: Attagene CIS-FACTORIAL HepG2 Assay for human T-Cell-Factor with beta-catenin (TCF/b-cat) (AID 2282965); settings: HepG2 TCF/beta-catenin cis-reporter transcription, actives raise or lower the signal
Procedure, shortened: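 Using capillary electrophoresis as the read-out, labelled reporter cDNA fragments from transiently transfected HepG2 were sized and quantified. Exposure lasted 24 hours; activity in either direction was referenced to DMSO.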

[12] = ATG_TAL_CIS: Attagene CIS-FACTORIAL HepG2 Assay for human TAL Basal Promoter (AID 2282966); settings: HepG2 Attagene cis-factorial TAL promoter reporter; actives raise or lower the signal;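 also: background control endpoint measuring basal TAL promoter reporter mRNA not a specific factor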
Procedure, shortened: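 Fluorescence of labelled reporter cDNA fragments, resolved by capillary electrophoresis, gave the readout. Human HepG2 liver cells carried transiently transfected cis-element reporter units and were treated for 24 hours; activity was fitted bidirectionally against DMSO.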

[13] = ATG_TGFb_CIS: Attagene CIS-FACTORIAL HepG2 Assay for human Transforming Growth Factor (TGF) (AID 2282967); settings: HepG2 Attagene CIS TGFb reporter, mRNA transcription; actives raise or lower the signal
Procedure, shortened: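 Transient MRTU transfection of HepG2 (FuGene 6). Dose 24 h. TriZol RNA, oligo(dT) RT, PCR, 6-FAM primer extension, HpaI cut, CE. Bidirectional fit, DMSO = baseline.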

[14] = ATG_VDRE_CIS: Attagene CIS-FACTORIAL HepG2 Assay for human Vitamin D Receptor Element (VDRE) (AID 2282968); settings: HepG2 VDRE cis-reporter transcription, actives raise or lower the signal
Procedure, shortened: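 HepG2 cells transiently transfected with cis-element reporter units, dosed 24 h; reporter mRNA measured by RT-PCR, 6-FAM labeling, HpaI digestion and capillary electrophoresis. Activity fitted bidirectionally against DMSO baseline.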

[15] = molecular target: Steroid hormone receptor ERR1 (Homo sapiens) (UniProt P11474); experiment: ATG_ERRa_TRANS: Attagene TRANS-FACTORIAL HepG2 Assay for human Estrogen-Related Receptor alpha (ERRa) (AID 2282971; active = hit-call score of the fitted dose curve at least 0.9, where 1 is the maximum); settings: HepG2 Attagene TRANS reporter, ERRa transactivation
Procedure, shortened: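 Reporter transcript induction was quantified by RT-PCR and capillary electrophoresis of FAM-labelled, HpaI-cut products after 24 h treatment of HepG2 cells carrying transiently transfected GAL4-UAS reporter units and an exogenous ERRa-Gal4 fusion; activity scored as increase over DMSO.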

[16] = molecular target: X-box-binding protein 1 (Homo sapiens) (UniProt P17861); experiment: ATG_Xbp1_CIS: Attagene CIS-FACTORIAL HepG2 Assay for human X-box Binding Protein 1 (XBP1) (AID 2282972); settings: HepG2 XBP1 cis-element reporter, Attagene multiplex; actives raise or lower the signal
Procedure, shortened: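 HepG2, transient MRTU transfection (cis-promoter driven), 24 h compound exposure. Total RNA → oligo(dT) RT → PCR → 6-FAM labeling → HpaI cut → CE. Bidirectional fit vs DMSO.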

[17] = ATG_M_19_TRANS: Attagene TRANS-FACTORIAL HepG2 Assay for M19 Transcription Factor (Internal Marker) (AID 2282974; active = hit-call score of the fitted dose curve at least 0.9, where 1 is the maximum); settings: HepG2 Attagene TRANS-FACTORIAL M19 internal marker reporter
Procedure, shortened: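 HepG2 cells transiently transfected with multiple GAL4-UAS reporter transcription units were exposed to chemicals for 24 h. Reporter mRNA was read by RT-PCR, 6-FAM primer extension, HpaI digestion and capillary electrophoresis; gain of signal fitted relative to DMSO.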

[18] = molecular target: Nuclear receptor subfamily 1 group I member 3 (Homo sapiens) (UniProt Q14994); experiment: ATG_CAR_TRANS: Attagene TRANS-FACTORIAL HepG2 Assay for human Constitutive Androstane Receptor (CAR) (AID 2282969; active = hit-call score of the fitted dose curve at least 0.9, where 1 is the maximum;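 also: activators raise reporter mRNA above DMSO so AC50 marks induction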); settings: HepG2 Attagene TRANS-FACTORIAL CAR reporter
Procedure, shortened: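 HepG2 cells transiently transfected with multiplexed GAL4-UAS reporter units expressing chimeric NR-Gal4 proteins; compound exposure 24 h. Reporter mRNA measured by RT-PCR, 6-FAM labelling, HpaI digestion and capillary electrophoresis; gain-of-signal fitted against DMSO baseline.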

[19] = molecular target: Estrogen receptor (Homo sapiens) (UniProt P03372); experiment: ATG_ERa_TRANS: Attagene TRANS-FACTORIAL HepG2 Assay for human Estrogen Receptor alpha (ERa) (AID 2282970; active = hit-call score of the fitted dose curve at least 0.9, where 1 is the maximum); settings: HepG2 Attagene TRANS ERa GAL4 reporter, mRNA
Procedure, shortened: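 Human liver HepG2, transient transfection of multiple GAL4-UAS reporter units; TRANS format (exogenous NR-Gal4 chimera). 24 h dosing. Readout: reporter mRNA, RT-PCR, 6-FAM primer extension, HpaI digest, capillary electrophoresis. Positive direction vs DMSO.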

[20] = ATG_GAL4_TRANS: Attagene TRANS-FACTORIAL HepG2 Assay for GAL4 (Internal Marker) (AID 2282976; active = hit-call score of the fitted dose curve at least 0.9, where 1 is the maximum); settings: HepG2 Attagene TRANS GAL4 internal marker reporter
Procedure, shortened: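 First, HepG2 cells were transfected with reporter units under GAL4-UAS control. Next, they were treated with chemical for 24 h. Finally, RNA was reverse-transcribed, PCR-amplified, FAM-labelled and resolved by capillary electrophoresis, with induction scored against DMSO.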

Measured: AC50

Chain of Signal transducer and activator of transcription 3 (Homo sapiens) (P40763 whole entry, looked up): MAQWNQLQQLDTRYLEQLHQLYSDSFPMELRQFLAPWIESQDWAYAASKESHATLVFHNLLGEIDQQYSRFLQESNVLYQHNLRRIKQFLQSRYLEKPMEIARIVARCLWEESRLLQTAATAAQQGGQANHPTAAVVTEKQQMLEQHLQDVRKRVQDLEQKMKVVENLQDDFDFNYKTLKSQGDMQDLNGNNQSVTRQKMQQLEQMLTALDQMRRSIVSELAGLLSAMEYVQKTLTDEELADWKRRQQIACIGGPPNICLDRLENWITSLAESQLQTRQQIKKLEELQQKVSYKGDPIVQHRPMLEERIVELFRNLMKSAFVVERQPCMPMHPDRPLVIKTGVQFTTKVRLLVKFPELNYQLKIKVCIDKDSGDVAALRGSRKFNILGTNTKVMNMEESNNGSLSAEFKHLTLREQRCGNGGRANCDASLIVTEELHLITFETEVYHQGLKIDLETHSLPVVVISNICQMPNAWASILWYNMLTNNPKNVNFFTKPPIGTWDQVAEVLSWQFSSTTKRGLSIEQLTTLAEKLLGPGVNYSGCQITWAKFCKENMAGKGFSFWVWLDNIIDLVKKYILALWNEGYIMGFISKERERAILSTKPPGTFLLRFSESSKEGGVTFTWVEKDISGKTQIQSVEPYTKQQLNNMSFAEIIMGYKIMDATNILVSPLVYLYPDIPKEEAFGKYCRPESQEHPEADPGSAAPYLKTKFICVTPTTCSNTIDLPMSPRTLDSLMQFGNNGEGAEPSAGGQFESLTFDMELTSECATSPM
Chain of Transcription factor Sp1 (Homo sapiens) (P08047 whole entry, looked up): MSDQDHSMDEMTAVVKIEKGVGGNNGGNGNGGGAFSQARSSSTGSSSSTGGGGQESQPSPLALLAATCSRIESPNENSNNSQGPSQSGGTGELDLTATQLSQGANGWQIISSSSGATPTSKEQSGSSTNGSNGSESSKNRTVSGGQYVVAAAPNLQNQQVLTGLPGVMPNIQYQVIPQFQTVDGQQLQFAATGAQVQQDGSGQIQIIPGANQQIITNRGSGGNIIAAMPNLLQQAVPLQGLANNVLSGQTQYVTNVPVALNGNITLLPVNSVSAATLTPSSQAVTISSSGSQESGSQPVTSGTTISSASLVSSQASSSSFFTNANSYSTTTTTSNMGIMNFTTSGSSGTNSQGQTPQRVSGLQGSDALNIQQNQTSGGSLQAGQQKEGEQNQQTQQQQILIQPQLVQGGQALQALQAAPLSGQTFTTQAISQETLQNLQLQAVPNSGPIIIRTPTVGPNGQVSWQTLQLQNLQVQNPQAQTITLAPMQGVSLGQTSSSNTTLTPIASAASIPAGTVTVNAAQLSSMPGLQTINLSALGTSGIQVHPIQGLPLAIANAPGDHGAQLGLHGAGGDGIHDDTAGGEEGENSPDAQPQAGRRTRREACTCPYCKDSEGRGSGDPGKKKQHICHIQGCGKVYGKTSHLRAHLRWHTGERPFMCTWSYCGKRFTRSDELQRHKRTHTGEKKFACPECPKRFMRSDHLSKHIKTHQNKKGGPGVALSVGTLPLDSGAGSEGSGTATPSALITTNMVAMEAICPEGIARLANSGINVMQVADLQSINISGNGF
Chain of Nuclear receptor subfamily 1 group I member 3 (Homo sapiens) (Q14994 whole entry, looked up, the tested form may be a part): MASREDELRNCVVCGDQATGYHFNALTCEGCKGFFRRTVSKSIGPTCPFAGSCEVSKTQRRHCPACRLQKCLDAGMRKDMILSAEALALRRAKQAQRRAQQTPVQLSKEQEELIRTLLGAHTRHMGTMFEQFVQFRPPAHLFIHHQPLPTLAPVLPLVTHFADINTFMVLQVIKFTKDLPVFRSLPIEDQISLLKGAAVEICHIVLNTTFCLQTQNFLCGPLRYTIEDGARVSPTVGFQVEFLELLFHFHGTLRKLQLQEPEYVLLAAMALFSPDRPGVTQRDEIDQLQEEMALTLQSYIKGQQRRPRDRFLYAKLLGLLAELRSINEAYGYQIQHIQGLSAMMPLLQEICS
Chain of Steroid hormone receptor ERR1 (Homo sapiens) (P11474 whole entry, looked up, the tested form may be a part): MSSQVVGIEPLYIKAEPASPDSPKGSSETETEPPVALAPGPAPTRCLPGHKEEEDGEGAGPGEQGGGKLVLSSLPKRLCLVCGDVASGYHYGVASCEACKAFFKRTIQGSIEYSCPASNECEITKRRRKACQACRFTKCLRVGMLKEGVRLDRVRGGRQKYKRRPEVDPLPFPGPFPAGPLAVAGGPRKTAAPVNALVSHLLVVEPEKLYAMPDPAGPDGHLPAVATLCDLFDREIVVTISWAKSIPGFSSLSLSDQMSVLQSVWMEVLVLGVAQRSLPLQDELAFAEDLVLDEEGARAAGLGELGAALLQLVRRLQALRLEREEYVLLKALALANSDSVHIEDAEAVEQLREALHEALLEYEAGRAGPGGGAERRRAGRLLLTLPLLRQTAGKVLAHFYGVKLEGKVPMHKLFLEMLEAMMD
Chain of Paired box protein Pax-6 (Homo sapiens) (P26367 whole entry, looked up): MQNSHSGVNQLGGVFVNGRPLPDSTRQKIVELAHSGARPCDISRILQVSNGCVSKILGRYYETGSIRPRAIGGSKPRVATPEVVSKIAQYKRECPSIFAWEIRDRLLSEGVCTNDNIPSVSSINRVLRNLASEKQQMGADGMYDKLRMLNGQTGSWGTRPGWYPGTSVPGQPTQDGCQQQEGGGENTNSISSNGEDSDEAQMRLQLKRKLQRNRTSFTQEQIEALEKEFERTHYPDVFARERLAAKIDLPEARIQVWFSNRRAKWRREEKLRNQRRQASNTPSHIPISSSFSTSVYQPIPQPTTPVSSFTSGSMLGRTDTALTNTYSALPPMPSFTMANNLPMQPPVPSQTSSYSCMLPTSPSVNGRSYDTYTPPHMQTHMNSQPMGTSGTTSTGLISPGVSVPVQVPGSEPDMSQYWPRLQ
Chain of X-box-binding protein 1 (Homo sapiens) (P17861 whole entry, looked up): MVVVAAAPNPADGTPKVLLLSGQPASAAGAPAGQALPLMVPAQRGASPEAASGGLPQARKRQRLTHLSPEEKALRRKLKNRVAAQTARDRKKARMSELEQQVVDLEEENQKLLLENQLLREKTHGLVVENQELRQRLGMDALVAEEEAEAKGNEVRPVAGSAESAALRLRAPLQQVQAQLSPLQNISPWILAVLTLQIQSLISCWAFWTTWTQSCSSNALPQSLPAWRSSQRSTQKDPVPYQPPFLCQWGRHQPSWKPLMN
Chain of Estrogen receptor (Homo sapiens) (P03372 whole entry, looked up, the tested form may be a part): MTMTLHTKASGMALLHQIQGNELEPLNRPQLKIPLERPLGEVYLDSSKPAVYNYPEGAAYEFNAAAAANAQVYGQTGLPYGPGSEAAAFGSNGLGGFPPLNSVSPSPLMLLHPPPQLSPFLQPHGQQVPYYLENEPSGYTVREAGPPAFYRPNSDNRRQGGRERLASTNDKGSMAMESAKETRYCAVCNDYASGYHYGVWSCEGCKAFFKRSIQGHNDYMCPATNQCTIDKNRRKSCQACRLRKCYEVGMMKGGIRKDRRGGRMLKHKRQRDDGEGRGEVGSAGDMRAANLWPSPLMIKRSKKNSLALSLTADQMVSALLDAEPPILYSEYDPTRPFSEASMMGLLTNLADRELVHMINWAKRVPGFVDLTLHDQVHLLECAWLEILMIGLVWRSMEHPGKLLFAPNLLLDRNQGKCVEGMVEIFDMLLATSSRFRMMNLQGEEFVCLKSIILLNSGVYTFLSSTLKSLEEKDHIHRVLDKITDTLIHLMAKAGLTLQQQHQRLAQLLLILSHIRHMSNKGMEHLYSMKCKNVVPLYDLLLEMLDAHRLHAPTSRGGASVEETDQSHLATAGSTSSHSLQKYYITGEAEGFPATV

C=CC(O)CCCCC (stereo not given)
active: [2] 58.6 µM | [6] 100 µM | [11] 27 µM | [14] 48.4 µM | [16] 48.1 µM
not listed: [18] | [19] | [20]
inactive: all other assays above

c1ccc(OCCOc2ccccc2)cc1
active: [4] 0.0167 µM
not listed: [15] | [20]
inactive: all other assays above

CC(=O)OC(C)(C)C1CC=C(C)CC1 (stereo not given)
active: [3] 36.9 µM | [19] 61.7 µM
not listed: [15]
inactive: all other assays above

COc1ccc(OC)cc1
not listed: [17] | [19]
inactive: all other assays above

CCCCOCC(C)OCC(C)O (stereo not given)
not listed: [15] | [20]
inactive: all other assays above

Cc1cc(N)n(-c2ccccc2)n1
active: [3] 39.5 µM
not listed: [16] | [17] | [19] | [20]
inactive: all other assays above

CCC(C)(C)c1cc(O)c(C(C)(C)CC)cc1O
active: [2] 68.9 µM | [6] 100 µM | [7] 4.19 µM | [8] 4.61 µM | [11] 27.4 µM | [13] 146 µM | [14] 19.8 µM
inactive: [1] | [3] | [4] | [5] | [9] | [10] | [12]

NNC(=O)OCc1ccccc1
not listed: [18]
inactive: all other assays above

CC(C)N1C(=O)c2ccccc2C1=O
active: [3] 37.2 µM | [19] 42.8 µM
not listed: [15] | [17] | [20]
inactive: all other assays above

CC(C)(C)C1CCC(O)CC1 (stereo not given)
active: [19] 29.2 µM
not listed: [15] | [18] | [20]
inactive: all other assays above

O=C(O)c1ccc(C(=O)O)c(C(=O)O)c1
not listed: [14] | [17] | [20]
inactive: all other assays above

CC/C=C\CCOC(C)OCC (stereo not given)
not listed: [15] | [17]
inactive: all other assays above

CCCO[Si](OCCC)(OCCC)OCCC
active: [4] 42.2 µM
not listed: [14] | [15]
inactive: all other assays above

COc1ccccc1NC(=O)CC(C)=O
active: [3] 34.2 µM | [14] 68.2 µM
not listed: [15] | [16] | [17] | [19]
inactive: all other assays above

CC(=O)c1ccc(C)cc1
not listed: [13] | [15]
inactive: all other assays above
